The values below come from PubChem BioAssay AID652025 (National Center for Advancing Translational Sciences (NCATS), 2013).

The campaign covered roughly 360,000 compounds. About 240 (0.067%) were called active. The sample holds actives, similar compounds and a random draw of the others, so the mix is not that of the screen. A number with no mark means an inactive call. Cut-off read from the data, not from the text of the source: active = activation above about 50%; inconclusive = mostly about 30% to 49%; inactive = weaker than that.

The nature of this test: qHTS of IL-2 Activators. Note: 0% is about no effect. The conditions noted are these: IL-2 activation reporter assay, cell-based qHTS; active compounds read high; in transgenic mouse T cells; stimulated with anti-CD3/CD4/CD28 beads. The source says:
The adaptive immune response against any infectious agent begins with the activation of an antigen specific T cell. This relatively rare and inert ("naive") T cell undergoes a massive proliferative expansion and differentiation process to generate sufficient number of potent pathogen-specific effector T cells. The effector T cells fight the infection by making cytokines and helping other cells to become fully armed as well. If any naive T cell has antigen receptors (TCRs) that can be activated by self peptides, then a variety of regulatory mechanisms kick in to prevent this cell from performing to its full potential. These processes collectively constitute the phenomenon of immunological tolerance and their failure leads to autoimmunity. One arm of tolerance involves generation of biochemical negative feedback downstream of the TCR (tuning). This is especially relevant to self antigens present in the body over long periods of time (chronic), which form the bulk of our proteome. The negative feedback serves to tune the TCR signaling, such that the ambient antigenic stimulation is nullified intracellularly. Unfortunately, this critical machinery serves as a target for chronic viral, bacterial and parasitic infections (as well as tumors), which can evade a robust immune response, simply by allowing T cells to tune down their signaling to pathogen or malignancy derived antigens. As such, disrupting the tuning in such cases would allow the tolerant T cell to function again and deliver a robust effector response.
If a therapeutic can restore responsiveness to the tuned down T cell, even for a short time, they could combat the pathogen without any additional immunization. To that end, we have developed a sensitive HTS T cell based assay based on IL-2. This assay will be screened against the Molecular Libraries Small Molecule Repository (MLSMR) to find small molecules that could elicit this response.
NIH Chemical Genomics Center [NCGC]
NIH Molecular Libraries Probe Centers Network [MLPCN]
Assay Submitter (PI): Ron Schwartz, NIAID
4 microL (750 cells/well) of unstimulated transgenic mouse T cells (columns 1-3,5-48) are dispensed into Aurora LoBase, black clear-bottom 1536-well assay plates; column 4 receives an identical concentration of transgenic memory T cells as a non-tolerant control. Compounds are then transferred via Kalypsys pin tool equipped with 1536-pin array (10 nL slotted pins, V&P Scientific, San Diego, CA). Following addition of compound and a 60 minute incubation, 1 microL of bead stimulation solution ((0.04 micron Fluospheres (Life technologies, CA) coated with 10ug/ml each anti-CD3 and anti-CD4 (clones 2C11 and GK1.5, BD Biosciences, CA) and mixed with 1ug/ml anti-CD28 (clone PV-1, BD biosciences, CA)). columns 2-48) is added to stimulate the IL-2 response pathway; media is instead added to column 1 as an unstimulated control, while PMA/ionomycin (Sigma Aldrich, MO) is added to column 3 as a control for IL-2 tolerance bypass. The plates are then incubated at 37 degrees C for 18 hours. EGFP and DsRed signal are then detected using an Acumen eX3 Explorer fluorescent plate cytometer. All cells are dispensed in cell media containing EHAA (Quality Biologicals, MD), RPMI (Quality Biologicals, MD), Glutamine (Life Technologies, CA), Penicillin/Streptomycin (Quality Biologicals, MD), 2-ME (Sigma Aldrich, MO) and 10% FBS (Gemini Bioproducts, CA) .
Background: Quantitative high-throughput screening tests each substance at several concentrations.
On to `CN(C)S(=O)(=O)c1ccc(N2CCCC2)c(C(=O)NCc2ccccc2)c1`, for which the activation was 0.204%.

Take `CSc1nsc(SC)c1NC(=O)OC1CCCCC1`: the activation was -1.77%.

In the case of `Cc1cc2cc3c(N)[nH]nc3nc2cc1C`, the activation is -0.975%.

Turning to `COc1ccc(N2CCN(C3CCCCC3NS(=O)(=O)c3ccccc3)CC2)cc1` (configuration not stated), the activation was -5.42%.

Turning to `CN1CCN(c2ccc(CNS(=O)(=O)c3cccc(F)c3)cc2)CC1`, the activation was -0.358%.

In the case of `CCOC(=O)C1CCN(c2c(Nc3cc(C)cc(C)c3)c(=O)c2=O)CC1`, the activation is 3.74%.

In the case of `Cc1ccc(CNC(=O)CSc2nnc3c(n2)[nH]c2ccc(F)cc23)cc1`, the activation is -0.754%.

Take `Cc1ccccc1-n1nnc2c(=O)oc3ccccc3c21`: the activation was -0.569%.

In the case of `O=C1CCC(Cc2ccccc2)N1` (configuration not stated), the activation was -3.46%.

As for `CCOc1cc(S(=O)(=O)NC2CC(C)(C)NC(C)(C)C2)ccc1F`, the activation is 0.923%.

Regarding `Cc1nc2ccc(S(=O)(=O)NCC(=O)NCCN3CCCCC3C)cc2s1` (configuration not stated), the activation is 0.794%.

For `Cc1ccc(S(=O)(=O)CC(=O)Nc2sc(C)c(C)c2C(N)=O)cc1`, the activation is 0.0351%.

Turning to `CC1(C)O[C@@H]2[C@H](O1)[C@@H](COS(=O)(=O)O)O[C@H]2n1cnc2c(=O)[nH]cnc21`, the activation was -0.104%.

For `O=C1/C(=C/c2cccs2)SC(=S)N1C1CCS(=O)(=O)C1` (configuration not stated), the activation was 2.78%.

As to `OC(CNCc1ccc(Cl)c(Cl)c1)c1ccccc1` (configuration not stated), the activation was 0.815%.

Take `COc1ccc(N(CC(=O)NC2CCCC2)C(=O)CS(=O)CC(=O)Nc2ccc3c(c2)OCO3)cc1` (configuration not stated): the activation is -2.57%.

Turning to `CCn1nc(C)c(CN2CCN(Cc3ccc(OC)c(C)c3C)C(CCO)C2)c1C` (configuration not stated), the activation is -3.09%.

`Cc1nn(CCOc2ccc(Br)cc2)c(C)c1[N+](=O)[O-]`: the activation was -2.36%.

`CN1CCC(CN)(N2CCN(c3ccccc3)CC2)CC1`: the activation is 0.289%.

As to `CCOC(=O)C1C(=O)OC2(CCCC2)C1C(=O)OCC` (configuration not stated), the activation was -0.195%.

For `COc1ccccc1N(C(=O)Cn1nnc2ccccc21)C(C(=O)NCc1ccco1)c1ccc(C)o1` (configuration not stated), the activation is -0.406%.

Regarding `O=C(Nc1ccc(Br)cc1)C1CCC(=O)N1Cc1ccccc1Cl` (configuration not stated), the activation is -1.19%.

For the compound `COC(=O)C1=C(N)Oc2c(oc(CO)cc2=O)C1c1c(F)cccc1Cl` (configuration not stated), the activation is 1.1%.

`OCC1(CO)CC2(C1)CC(CO)(CO)C2`: the activation was 0.276%.

Regarding `CC(=O)NC12CC3CC(C1)CC(C(=O)N1CCN(C(=O)c4ccco4)CC1)(C3)C2`, the activation is 2.63%.

With `O=C1C=CC(=O)N1c1ccc(N2CCCCC2)cc1`, the activation is -7.5%.

Regarding `CCC(=O)c1ccc(OCC(O)Cn2nc(C)c(C(C)=O)c2C)cc1` (configuration not stated), the activation is -0.63%.

Consider `Cc1cc([N+](=O)[O-])nn1CCCC(=O)Nc1cccnc1Cl`, for which the activation is -0.291%.

On to `COc1ccc(CCc2nnc(CCC(=O)NCc3cnn(-c4ccccc4C)c3)o2)cc1`, for which the activation was -0.0481%.

Consider `CO[C@@H]1CN(C)C(=O)c2cc(NC(=O)Nc3cc(F)ccc3F)ccc2OC[C@H](C)N(C(=O)c2ccccn2)C[C@@H]1C`, for which the activation was -0.0824%.

For `NC(N)=NCCCc1cn(CC(=O)N2CCNCC2)nn1`, the activation is -0.704%.

As for `Cc1cccc(NC(=O)CSc2nc3c(c(=O)[nH]2)CCC3)c1C`, the activation was -0.45%.

Regarding `CCN(CC)S(=O)(=O)c1ccc(CNC(=O)CN2C(=O)NC3(CCc4ccccc43)C2=O)cc1` (configuration not stated), the activation was -3.43%.

As for `NCCN1CCN2C(=O)CN(C(=O)c3ccccc3)CC12` (configuration not stated), the activation was 1.5%.

Turning to `CC(C)OC(=O)Cn1nc(C(F)(F)F)c2c1CCCC2`, the activation was 0.525%.

For `C=CCn1c(CCNC(=O)c2ccccc2F)nnc1SCC(=O)Nc1ccc(OC)cc1`, the activation was 0.0893%.

Regarding `Cc1cc(C)c2c(-n3cccc3)c(C(=O)NNS(=O)(=O)c3ccc(F)cc3)sc2n1`, the activation is 0.79%.

`CN(CCCC(=O)Nc1nccs1)S(=O)(=O)c1ccc(Cl)cc1`: the activation is -1.49%.

Take `c1csc(CN2CCN(Cc3cccs3)C2c2cccs2)c1`: the activation was 0.339%.

As to `CC(=O)Nc1ccc(NC(=O)CS(=O)(=O)c2cn(CC(=O)N3CCCCC3)c3ccccc23)cc1`, the activation is 2.22%.

On to `C[n+]1ccc(/C=C/c2c[nH]c3ccccc23)cc1`, for which the activation was 91.4% (active).

Take `CCCS(=O)(=O)N1CCN=C1SCc1cccc(F)c1`: the activation was 1.16%.

For the compound `CCCCc1nc2cc(C(=O)NCCc3cnn(C)c3)ccc2o1`, the activation is -2.8%.

For `COc1ccc(NC(=O)/C(N=Nc2cccc(S(=O)(=O)Nc3ccc(SC(F)F)cc3)c2)=C(\C)O)cc1`, the activation was 0.0635%.

Turning to `CC(=O)c1c(C)[nH]c(C(=O)Nc2cc(S(=O)(=O)N(C)C)ccc2C)c1C`, the activation is 0.322%.

Consider `COc1ccc(CNC(=O)CN2C(=O)NC3(CCCc4sccc43)C2=O)cc1` (configuration not stated), for which the activation is 1.66%.

For `COc1cccc2oc(CCc3ccccc3)cc(=O)c12`, the activation was 2.76%.

For `COc1cccc(C(=O)Nc2c3c(nn2-c2cccc(C)c2C)CS(=O)(=O)C3)c1OC`, the activation is -0.743%.

On to `Cc1c(NC(=O)CSCc2ccccc2)cccc1C(=O)O`, for which the activation was 3.04%.

As for `CCOC(=O)c1cn[nH]c1NC(=S)Nc1ccccc1`, the activation is -3.84%.

Regarding `O=C(O)C1CCCCC1C(=O)Nc1ccc(Cl)cc1` (configuration not stated), the activation was -0.998%.

As to `CCOCc1nnc(NC(=O)CCS(=O)(=O)Cc2ccccc2)s1`, the activation is 2.97%.

Consider `CCN1/C(=C\c2ccc3ccccc3[n+]2CC)Sc2cc(C)ccc21`, for which the activation is 83.8% (active).

For the compound `CCN(CC)C(=O)C1=C(C)N(Cc2ccc(F)cc2)C(=O)C(CC(=O)NCc2cccc3ccccc23)C1` (configuration not stated), the activation was -1.55%.

`O=C(CCN1C(=O)c2ccccc2C1=O)NNC(=O)c1ccc(Cl)cc1Cl`: the activation was 0.499%.

As to `O=C(CCS(=O)(=O)c1ccc2c(c1)NC(=O)CS2)NCc1ccccc1Cl`, the activation is -0.54%.

Turning to `O=C(CCN1C(=O)/C(=C/c2cccs2)SC1=S)NNC(=O)c1cccc(O)c1`, the activation is 133% (active).
